The text below walks through data of PubChem BioAssay (Tox21).

Inconclusive results are not listed. Active and inactive are the calls of the source. Unless noted, calls follow the shape of the full dose curve.

Test [1] in a line: Nuclear factor erythroid 2-related factor 2/antioxidant responsive element (Nrf2/ARE) small molecule agonists: qHTS cell viability counter screen in human keratinocytes (AID 1919968; active = well fitted curve in the direction sought with a large enough effect in the repeat runs; an effect the other way counts as inactive or inconclusive; also: nearly all actives have a fitted effect of over 55% in size; also: potency is read from the fitted curve at half-maximal effect). An outline of the steps:
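Viability counter-screen: KeratinoSens reporter cells, DMSO-delivered compounds, 23 h at 37 C, CellTiter-Fluor fluorescence.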
(In qHTS, concentration-response curves come from the screen itself.)

The nature of test [2]: Nuclear factor erythroid 2-related factor 2/antioxidant responsive element (Nrf2/ARE) small molecule agonists: luciferase reporter gene qHTS assay in human keratinocytes (AID 1919969). Also: nearly all actives have a fitted effect of over 35% in size. Also: potency is read from the fitted curve at half-maximal effect. On the technique in general: In a reporter assay the amount or activity of a reporter protein is the signal.
The target in test [3] is Gonadotropin-releasing hormone receptor (Homo sapiens) (UniProt P30968). The experiment in a line: Human gonadotropin-releasing hormone receptor (GnRHR) small molecule agonists, calcium flux assay in GnRHR-HEK293 cells (AID 1920063). Also: nearly all actives have a fitted effect of over 35% in size. The gist of the method:
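Tox21-format agonist screen using human GnRHR-expressing HEK293 cells and a fluorescent calcium dye; kinetic 3-min fluorescence reading after compound addition, 15-point concentration series run in triplicate.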
A general note: Calcium assays in cells follow changes in intracellular calcium, usually with a dye or a luminescent sensor.

Test [4] concerns the target KiSS-1 receptor (Homo sapiens) (UniProt Q969F8). The experiment in a line: Human kisspeptin (KISS1R) small molecule agonists, calcium flux assay in KISS1R-HEK293 cells (AID 1920064; active = well fitted curve in the direction sought with a large enough effect in the repeat runs; an effect the other way counts as inactive or inconclusive). The gist of the method: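 Intracellular calcium mobilization in KISS1R-HEK293 cells was recorded by fluorescence (Ex/Em 480/540) for 3 min following compound addition to cells pre-loaded 1 h with calcium dye.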

The nature of test [5]: G protein-coupled receptor (GPCR) small molecule agonists, calcium flux assay: HEK293 wild type cell line counter screen (AID 1920065). Also: potency is read from the fitted curve at half-maximal effect. An outline of the steps:
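In this agonist-mode screen, ATP is the positive control and DMSO the vehicle. Cells grow 18 h before a 1 h dye incubation at 37 C; signal is taken at Ex/Em 480/540 over 3 min.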

Test [6] in a line: p53 small molecule agonists, cell-based qHTS assay with human liver microsomes: qHTS cell viability counter screen (AID 1963579). Also: nearly all actives have a fitted effect of over 45% in size. Also: potency is read from the fitted curve at half-maximal effect. The gist of the method: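 p53RE-bla cells, 4,000/well, dosed 5 hours after plating, with human liver microsomes (0.5 mg/mL final) plus NADPH (0.5 mg/mL final), 16 hours at 37 C. Viability read as CellTiter-Glo luminescence after 30 min at room temperature.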

Test [7] is described as follows: p53 small molecule agonists, cell-based qHTS assay with rat liver microsomes: qHTS cell viability counter screen (AID 1963580). Also: nearly all actives have a fitted effect of over 45% in size. Also: potency is read from the fitted curve at half-maximal effect. The gist of the method:
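HCT-116 p53RE-bla, 4,000 cells/well, 5 h pre-incubation; cpd + rat liver microsomes 0.5 mg/mL + NADPH 0.5 mg/mL (final); 16 h, 37 C; CellTiter-Glo, 30 min RT; luminescence.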

A short description of test [8]: p53 small molecule agonists, cell-based qHTS assay: qHTS cell viability counter screen (AID 1963581). Also: nearly all actives have a fitted effect of over 45% in size. Also: potency is read from the fitted curve at half-maximal effect. An outline of the steps:
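Compounds are pinned onto HCT-116 p53RE-bla cells and left 16 h at 37 C. Following the reporter FRET read, ATP is quantified by CellTiter-Glo luminescence after 30 min at room temperature.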

In test [9] the target is 5-hydroxytryptamine receptor 2A (Homo sapiens) (UniProt P28223). Kind of test: 5-hydroxytryptamine receptor 2A (HTR2A) small molecule agonists, cell-based qHTS assay (AID 1963587). Also: nearly all actives have a fitted effect of over 30% in size. Also: potency is read from the fitted curve at half-maximal effect. An outline of the steps: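 Kinetic calcium-flux fluorescence (2 min, 1 sec intervals) after compound addition in agonist mode. HTR2A-CHO cells were cultured 18 h, then dye-loaded 1 h at 37 C.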
Chain of 5-hydroxytryptamine receptor 2A (Homo sapiens) (P28223 whole entry, looked up): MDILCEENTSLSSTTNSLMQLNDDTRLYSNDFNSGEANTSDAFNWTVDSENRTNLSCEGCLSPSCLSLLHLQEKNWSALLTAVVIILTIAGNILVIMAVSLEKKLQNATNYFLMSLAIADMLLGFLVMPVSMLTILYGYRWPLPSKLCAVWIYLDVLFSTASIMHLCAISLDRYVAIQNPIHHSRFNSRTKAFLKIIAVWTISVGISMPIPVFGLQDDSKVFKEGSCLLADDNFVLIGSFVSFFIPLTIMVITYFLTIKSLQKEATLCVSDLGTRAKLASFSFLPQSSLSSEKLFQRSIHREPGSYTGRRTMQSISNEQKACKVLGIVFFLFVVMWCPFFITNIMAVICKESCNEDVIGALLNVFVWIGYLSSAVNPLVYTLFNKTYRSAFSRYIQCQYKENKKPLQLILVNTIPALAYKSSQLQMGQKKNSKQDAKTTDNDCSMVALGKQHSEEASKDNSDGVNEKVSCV

Test [10] addresses Muscarinic acetylcholine receptor M1 (Homo sapiens) (UniProt P11229). Kind of test: Cholinergic receptor muscarinic 1 (CHRM1) small molecule antagonists, cell-based qHTS assay (AID 1963588). Also: nearly all actives have a fitted effect of over 40% in size. Also: potency is read from the fitted curve at half-maximal effect. The gist of the method:
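CHRM1-CHO calcium-flux assay, antagonist mode. Cells were seeded 18 h, dye-loaded 1 h at 37 C and given compound for 5 min at RT, then acetylcholine was added at 50nM. FDSS fluorescence was read 3 min; 15 concentrations, three runs.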

Test [11] shares this target. Kind of test: Cholinergic receptor muscarinic 1 (CHRM1) small molecule agonists, cell-based qHTS assay (AID 1963589). Also: nearly all actives have a fitted effect of over 35% in size. The gist of the method: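 Stable CHRM1-CHO cells (human receptor) were incubated 18 h, dye-loaded for 1 h at 37 C and exposed to test compounds for agonist activity, with calcium-dependent fluorescence followed kinetically.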
Test [12] addresses D(2) dopamine receptor (Homo sapiens) (UniProt P14416). Kind of test: Dopamine D2 receptor (DRD2) small molecule agonists, cell-based qHTS assay (AID 1963594). Also: nearly all actives have a fitted effect of over 35% in size. Also: potency is read from the fitted curve at half-maximal effect. The gist of the method:
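cAMP accumulation in DRD2-HEK293 cells measured by HTRF after 1 h detection; compounds added 10 min before NKH477 (200nM […]) forskolin-analogue stimulation, 30 min at room temperature, with Ro20-1724 present at 0.1 mM final.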

Test [13] has the same target. Kind of test: Dopamine D2 receptor (DRD2) small molecule antagonists, cell-based qHTS assay (AID 1963595; active = well fitted inhibition curve with a large enough effect in the signal ratio in the repeat runs, with a control signal flat; the % refers to the signal ratio). An outline of the steps:
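Antagonist mode in DRD2-HEK293 cells: after compound addition with 0.1 mM Ro20-1724, cells received quinpirole (12 nM) and NKH477 (200 nM) for 30 min at room temperature; HTRF cAMP read after 1 h detection.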

The nature of test [14]: cAMP Responsive Elements (CRE) small molecule antagonists, cell-based qHTS assay (AID 1963591; active = well fitted inhibition curve with a large enough effect in the signal ratio in the repeat runs, not every such curve was filed as active; the % refers to the signal ratio). The gist of the method: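 qHTS in CRE-bla HEK 293T cells: compound in DMSO, then 0.25 uM NKH477 (final), 3 h at 37 °C/5% CO2; beta-lactamase FRET read-out after 2 h substrate incubation.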
The target of test [15] is Beta-2 adrenergic receptor (Homo sapiens) (UniProt P07550). The experiment in a line: Adrenergic beta2 receptor (ADRB2) small molecule antagonists, cell-based qHTS assay (AID 1963592). Also: series mostly up to about 92 µM; nearly all actives have a fitted effect of over 50% in size. An outline of the steps:
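Cells (CHO, stable ADRB2 overexpression) incubated 18-20hr at 37C; compounds added from DMSO; agonist mix (1nM isoproterenol, 100uM IBMX, 25uM Ro-20-1724) added; 0.5hr RT; d2-cAMP and anti-cAMP-cryptate added; 1hr RT; 665/615 nm read.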

Test [16] deals with 5-hydroxytryptamine receptor 2A (Homo sapiens) (UniProt P28223). The experiment in a line: 5-hydroxytryptamine receptor 2A (HTR2A) small molecule antagonists, cell-based qHTS assay (AID 1963586). Also: nearly all actives have a fitted effect of over 45% in size. An outline of the steps:
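Antagonist-mode intracellular calcium assay: DOI (4 nM) added after 5 min compound pre-incubation at room temperature to dye-loaded HTR2A-CHO cells. Fluorescence followed for 3 min, sampled every second.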

Test [17] is described as follows: cAMP Responsive Elements (CRE) small molecule agonists, cell-based qHTS assay (AID 1963590). The gist of the method: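 FRET-based beta-lactamase readout (LiveBLAzer B/G, 2 h RT) quantified CRE activation in HEK 293T CRE-bla cells after 3 h treatment with DMSO-dissolved compounds.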
The target of test [18] is Beta-2 adrenergic receptor (Homo sapiens) (UniProt P07550). Kind of test: Adrenergic beta2 receptor (ADRB2) small molecule agonists, cell-based qHTS assay (AID 1963593).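 Also: CHO cells stably overexpressing human ADRB2.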 An outline of the steps: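 CHO cells stably over-expressing ADRB2 were plated overnight at 37C, then dosed with compounds plus a stimulation mix containing 100uM IBMX and 25uM Ro-20-1724 for 0.5hr at room temperature. cAMP was measured by HTRF competition, 1hr.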
Chain of Beta-2 adrenergic receptor (Homo sapiens) (P07550 whole entry, looked up): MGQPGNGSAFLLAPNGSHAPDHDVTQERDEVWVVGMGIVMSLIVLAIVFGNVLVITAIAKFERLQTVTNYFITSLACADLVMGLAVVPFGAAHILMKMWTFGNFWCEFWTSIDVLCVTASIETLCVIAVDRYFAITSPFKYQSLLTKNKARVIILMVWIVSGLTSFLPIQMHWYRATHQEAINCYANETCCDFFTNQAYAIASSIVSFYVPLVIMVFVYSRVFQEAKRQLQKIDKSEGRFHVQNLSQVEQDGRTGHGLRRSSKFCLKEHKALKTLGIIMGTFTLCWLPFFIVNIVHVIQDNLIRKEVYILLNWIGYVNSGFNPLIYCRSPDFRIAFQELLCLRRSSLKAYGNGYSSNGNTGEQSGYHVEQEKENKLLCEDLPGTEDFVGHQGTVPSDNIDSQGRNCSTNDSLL

The nature of test [19]: p53 small molecule agonists, cell-based qHTS assay (AID 1963582; active = well fitted activation curve with a large enough effect in the signal ratio in the repeat runs, not every such curve was filed as active; the % refers to the signal ratio). The gist of the method: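 Agonist activity was scored from beta-lactamase FRET fluorescence in p53RE-bla cells treated 16 h at 37 C with compounds in DMSO, substrate incubation being 2 h at room temperature.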

Chain of Gonadotropin-releasing hormone receptor (Homo sapiens) (P30968 whole entry, looked up): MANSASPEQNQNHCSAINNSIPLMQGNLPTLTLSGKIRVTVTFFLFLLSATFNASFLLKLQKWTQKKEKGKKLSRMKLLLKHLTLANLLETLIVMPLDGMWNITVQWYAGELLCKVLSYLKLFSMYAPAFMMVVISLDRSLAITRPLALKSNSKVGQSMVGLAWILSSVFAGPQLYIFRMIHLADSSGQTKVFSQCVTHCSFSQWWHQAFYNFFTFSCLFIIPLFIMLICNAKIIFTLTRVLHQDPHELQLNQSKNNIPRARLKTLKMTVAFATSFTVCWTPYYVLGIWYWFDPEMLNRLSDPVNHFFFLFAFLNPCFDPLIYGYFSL
Chain of KiSS-1 receptor (Homo sapiens) (Q969F8 whole entry, looked up): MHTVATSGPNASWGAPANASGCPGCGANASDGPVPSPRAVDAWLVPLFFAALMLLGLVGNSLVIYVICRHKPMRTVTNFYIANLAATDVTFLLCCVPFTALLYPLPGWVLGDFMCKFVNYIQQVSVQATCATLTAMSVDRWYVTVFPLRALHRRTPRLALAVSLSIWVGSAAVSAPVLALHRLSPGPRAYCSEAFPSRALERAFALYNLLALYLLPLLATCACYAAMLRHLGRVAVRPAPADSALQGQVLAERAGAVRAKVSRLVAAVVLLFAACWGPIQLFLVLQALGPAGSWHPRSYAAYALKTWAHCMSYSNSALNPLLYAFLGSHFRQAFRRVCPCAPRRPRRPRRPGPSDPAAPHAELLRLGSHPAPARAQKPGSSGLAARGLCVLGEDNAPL
Chain of Muscarinic acetylcholine receptor M1 (Homo sapiens) (P11229 whole entry, looked up): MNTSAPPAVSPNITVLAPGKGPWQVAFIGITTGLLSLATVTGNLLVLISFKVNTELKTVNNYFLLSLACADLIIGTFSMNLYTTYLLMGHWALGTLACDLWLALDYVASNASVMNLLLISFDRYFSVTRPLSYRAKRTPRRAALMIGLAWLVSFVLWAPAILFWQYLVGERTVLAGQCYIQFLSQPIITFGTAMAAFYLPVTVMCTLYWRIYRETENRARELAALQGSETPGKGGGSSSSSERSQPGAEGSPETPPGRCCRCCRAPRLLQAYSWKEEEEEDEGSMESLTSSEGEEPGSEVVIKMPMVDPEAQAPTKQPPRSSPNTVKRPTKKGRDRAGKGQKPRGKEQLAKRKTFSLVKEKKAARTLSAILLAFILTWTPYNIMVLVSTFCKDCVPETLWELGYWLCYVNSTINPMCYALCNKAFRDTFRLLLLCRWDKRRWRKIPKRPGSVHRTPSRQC
Chain of D(2) dopamine receptor (Homo sapiens) (P14416 whole entry, looked up): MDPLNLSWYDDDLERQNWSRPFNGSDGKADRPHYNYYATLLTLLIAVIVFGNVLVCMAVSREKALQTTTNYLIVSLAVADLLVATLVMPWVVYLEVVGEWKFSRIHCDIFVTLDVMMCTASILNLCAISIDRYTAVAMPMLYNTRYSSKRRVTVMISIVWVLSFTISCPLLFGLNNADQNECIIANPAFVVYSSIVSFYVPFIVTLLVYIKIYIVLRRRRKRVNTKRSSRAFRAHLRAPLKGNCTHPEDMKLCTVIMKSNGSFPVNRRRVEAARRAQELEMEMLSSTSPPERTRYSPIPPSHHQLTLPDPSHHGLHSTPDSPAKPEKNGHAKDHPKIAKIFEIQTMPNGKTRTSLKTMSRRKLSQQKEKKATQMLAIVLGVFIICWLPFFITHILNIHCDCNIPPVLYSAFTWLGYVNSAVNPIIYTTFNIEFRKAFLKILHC

Take `O=[N+]([O-])c1cc(C(F)(F)F)c(Cl)c([N+](=O)[O-])c1Nc1ncc(C(F)(F)F)cc1Cl`: the Potency in test [1] is 9.69 µM (active); in [2], 6.11 µM (active); in [5], 1.23 µM (active); in [6], 45.8 µM (active); in test [7], 25.7 µM (active); in [8], 40.8 µM (active). For the same compound, the Potency in test [10] is 472 nM (active). The Potency result in test [3], in [4], in test [9], in test [11], in [12] and in test [13] was “inactive” each time.

For `CC(C)CC(N(C)C)C1(c2ccc(Cl)cc2)CCC1` (stereo unspecified), the Potency entry in test [1], in [2], in test [3], in test [4], in test [5] and in test [6] was “inactive” in each case. The Potency entry in test [8], in [14], in test [15], in test [12] and in test [13] was “inactive” throughout. In addition, the Potency in test [7] was 0.793 µM (active).

For the compound `CC(C)N(CCC(C(N)=O)(c1ccccc1)c1ccccn1)C(C)C` (stereo unspecified), the Potency entry in test [1], in [2], in [3], in test [4], in test [5] and in test [6] was “inactive” in each case. Further, the Potency entry in test [7], in test [16], in test [9], in test [11], in test [17] and in [14] was “inactive” throughout. Further, the Potency result in test [15], in [18] and in [13] was “inactive” each time. The Potency was 2050 nM (active) in [10] and 11.4 µM (active) in test [12].

`CNC(=O)N(C)c1nc2ccccc2s1`: the Potency entry in test [1], in [2], in test [3], in test [4], in test [5] and in test [6] was “inactive” in each case. In addition, the Potency entry in test [7], in test [16], in [9], in test [10], in test [11] and in test [17] was “inactive” each time. The Potency result in test [14], in test [15], in test [18], in test [12] and in test [13] was “inactive” in each case.

As to `CCC#N`, the Potency result in test [1], in [2], in test [3], in test [4], in test [5] and in [6] was “inactive” in each case. Also, the Potency entry in test [7], in test [8], in test [9], in [10], in test [11] and in test [17] was “inactive” throughout. For the same compound, the Potency result in [14], in test [15], in test [18], in [12] and in test [13] was “inactive” each time.

On to `CCC(C)(NC(=O)c1cc(Cl)c(C)c(Cl)c1)C(=O)CCl` (stereo unspecified), for which the Potency in test [1] is 24.5 µM (active); in test [2], 1.54 µM (active); in test [9] it was 49.3 µM (active). For the same compound, the Potency result in test [3], in test [4], in test [5], in test [6], in test [7] and in [8] was “inactive” throughout. Moreover, the Potency entry in test [10], in test [11] and in test [15] was “inactive” each time.

Regarding `CNC(=O)Oc1cc(C)c(N(C)C)c(C)c1`, the Potency entry in test [1], in test [2], in test [3], in [4], in test [5] and in test [6] was “inactive” each time. Moreover, the Potency entry in test [7], in [19], in test [16], in test [9], in test [10] and in test [11] was “inactive” each time. The Potency result in test [17], in [14], in [15], in test [12] and in test [13] was “inactive” in each case.

As for `O=C(N[C@H]1CN2CCC1CC2)c1ccc2c(c1)OCCO2`, the Potency result in test [1], in test [2], in test [3], in test [4], in test [5] and in [6] was “inactive” in each case. Besides, the Potency result in test [7], in test [8], in test [9], in test [10], in test [11] and in [17] was “inactive” in each case. For the same compound, the Potency entry in test [15], in test [18], in test [12] and in test [13] was “inactive” each time.

On to `O=C(O)c1cccc(Cl)c1`, for which the Potency result in [1], in test [2], in test [3], in [4], in test [5] and in test [6] was “inactive” each time. Moreover, the Potency entry in test [7], in [8], in test [9], in test [10], in test [11] and in test [17] was “inactive” each time. Moreover, the Potency entry in test [14], in test [15] and in test [12] was “inactive” throughout.
